Source: PubChem
Compounds with a hit are over-represented: about 11% of the library has one in this group of screens.
Pf growth 48h – P. falciparum growth inhibition at 48 hours (one generation); P. falciparum luciferase growth in erythrocytes, 48 h; Potency, µM (titrated, usually from 28.7 µM), inactives show top-dose activity change, negative = inhibition, most hits filed as inhibitors; actives 5.9% (n = 310,000); AID 504832
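Here the parasites carry a stable luciferase gene and grow inside erythrocytes in Albumax-based RPMI medium with compound for one erythrocytic cycle. Activity is scored as loss of luminescent signal.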
AMA1 RON2 block – disrupts binding of P. falciparum AMA1 to RON2 | AlphaScreen AMA1-biotinylated RON2 peptide binding | Potency, µM (highest dose often 58.2 µM), for the others: at the highest dose activity change, negative = inhibition, most hits filed as inhibitors | actives 0.2% (n = 360,000);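 also: 0% = vehicle wells and -100% = peptide control; nearly all actives have a fitted effect of over 45% in size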
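AMA1 (3D7) with his tag at 25 nM final met compounds first, then biotinylated RON2 peptide at 25 nM; detection used donor plus acceptor beads, 10 µg/mL apiece, read by AlphaScreen after 30 min at room temperature.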
HCV inh – blocks hepatitis C virus; Huh7.5.1 HCVcc-Cre infection, luciferase reporter, 44 h; Potency, µM (doses to about 41.8 µM), inactives show top-dose activity change, negative = inhibition, actives largely listed as inhibitors; actives 3.4% (n = 340,000); AID 651820
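Luciferase read-out (15 sec integration) after a 15 min room-temperature substrate step quantifies HCVcc-Cre infection. Cells, 1,000 per well, had compound added 4 h post-plating, then virus at ~0.5 moi, and were cultured 44 h.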
AmpC no deterg – blocks E. coli AmpC beta-lactamase in detergent-free assay | actives 0.52% (n = 330,000) | P00811 | Potency, µM (top dose mostly 57.1 µM), for inactives: at the highest dose activity change, negative = inhibition, usual class: inhibitors | AmpC nitrocefin hydrolysis, absorbance 480 nm, 0.0001% Triton;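 also: plate controls were no compound for no effect and no enzyme for full effect; nearly all actives have a fitted effect of over 20% in size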
Target sequence (P00811 whole entry, looked up): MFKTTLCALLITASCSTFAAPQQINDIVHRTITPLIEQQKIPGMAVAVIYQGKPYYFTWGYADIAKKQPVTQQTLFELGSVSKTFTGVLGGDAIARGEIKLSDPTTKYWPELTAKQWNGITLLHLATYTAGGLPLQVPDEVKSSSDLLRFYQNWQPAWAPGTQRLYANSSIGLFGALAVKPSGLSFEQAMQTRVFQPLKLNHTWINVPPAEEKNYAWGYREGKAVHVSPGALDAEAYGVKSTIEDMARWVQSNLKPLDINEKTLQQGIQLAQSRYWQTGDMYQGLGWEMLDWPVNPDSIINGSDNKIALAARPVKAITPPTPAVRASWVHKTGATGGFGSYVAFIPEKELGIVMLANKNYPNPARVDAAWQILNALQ
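AmpC (5.3 nM in the dispensed reagent) in 20 mM phosphate pH 7.0 with 0.01% (detergent screen) or 0.0001% Triton X-100 was preincubated with compounds for 15 min at room temperature. Nitrocefin was then added from an 800 uM solution, and hydrolysis was followed at 480 nm.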
Pf growth 96h – P. falciparum growth inhibition at 96 hour, primary screen for plastid delayed-death inhibitors. P. falciparum luciferase reporter growth, 96 h. Potency, µM (top dose mostly 28.7 µM), for inactives: at the top dose activity change, negative = inhibition, usual class: inhibitors. actives 6.9% (n = 320,000)
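Delayed-death screen, second-generation endpoint: infected erythrocytes, 2% hematocrit, 0.05% parasitemia final; 96 hours at 37 C, 5% CO2; luciferase detection reagent; luminescence decrease equals reduced growth.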
AmpC inh detg – inhibitors of E. coli AmpC beta-lactamase with detergent; P00811; AmpC hydrolysis of nitrocefin, absorbance 480 nm, 0.01% Triton; Potency, µM (highest dose often 114 µM), without a hit: at the top dose activity change, negative = inhibition, actives largely listed as inhibitors; actives 0.041% (n = 370,000); AID 485294;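 also: 0% = no-compound wells and -100% = no-enzyme wells; nearly all actives have a fitted effect of over 25% in size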
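AmpC (5.3 nM in the dispensed reagent) in 20 mM phosphate pH 7.0 with 0.01% (detergent screen) or 0.0001% Triton X-100 was preincubated with compounds for 15 min at room temperature. Nitrocefin was then added from an 800 uM solution, and hydrolysis was followed at 480 nm.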
Active calls of the source: *; ? = inconclusive; · = no result given; [ ] = remark or other dose. Calls follow the shape of the dose curve; as a rule, active = well fitted curve in the direction sought with a large enough effect; inconclusive = small, poorly fitted or top-dose-only effect, or another doubt; inactive = no such curve, though single readings can be large; an effect the other way counts as inactive or inconclusive. Unless noted, % is scaled to controls: 0 for no effect and ±100 for the full control effect; potency is read from the fitted curve at half-maximal effect.

SMILES	Pf growth 48h	AMA1 RON2 block	HCV inh	AmpC no deterg	Pf growth 96h	AmpC inh detg
CCOC(=O)/C(C#N)=C/c1ccc(OCC(=O)Nc2cc(C)ccc2C)c(OC)c1	20%	-7%	16%	1%	?	1%
CCOC(=O)c1c(O)c2ccccc2oc1=O	5%	2%	21%	?	11%	-2%
Cc1cccc(NS(=O)(=O)c2cccc3cccnc23)n1	8%	-5%	12%	·	1.7µM*	?
O=C(NCCc1c[nH]c2ccccc12)C(=O)NCC1OCCN1S(=O)(=O)c1ccccc1 (centres undefined)	-2%	12%	?	-47%	8%	6%
CCN(CC)c1nc2ccccc2nc1C(=O)Nc1cc(OC)c(OC)c(OC)c1	·	·	·	·	·	2%
O=C(CCn1c(=O)c2sccc2n(Cc2ccccc2F)c1=O)NCc1ccc2c(c1)OCO2	·	·	·	·	·	14%
COc1ccc(C(=O)NC(C)CCCC(C)(C)O)cc1OC1CCN(C(C)=O)CC1 (centres undefined)	-4%	5%	21%	0%	7.4µM*	-2%
CCOc1ccc(CN2CCN(C(=O)Cc3ccccc3)CC2)cc1	-1%	?	?	55%	6.6µM*	?
O=C(Nc1ccc(F)cc1)c1ncn(-c2ccccc2)n1	·	·	·	·	·	14%
COc1cccc(NC(=O)Cn2cc(C(=O)C3CCCCC3)c3ccccc32)c1	·	·	·	·	·	25%
CCCCNC(=O)CCn1c(=O)c2ccccc2n(Cc2ccccc2C#N)c1=O	·	·	·	·	·	12%
O=C(Nc1ccccc1)c1cnc(N2CCCCC2)c2ccccc12	·	·	·	·	·	0%
COC(=O)c1ccc(N2C(=O)Cc3cc(OC)c(OC)cc3C2c2ccc(F)cc2)cc1 (centres undefined)	·	·	·	·	·	4%
O=c1c2cnn(-c3ccccc3)c2nc(-c2ccco2)n1-c1ccccc1	10µM*	-14%	13µM*	16%	10µM*	-4%
COC(=O)C1CC23C=CCN4CCC5(c6ccccc6NC15C2C)C43 (centres undefined)	1.5µM*	-14%	-4%	105%	-5%	-11%
CCCCc1nn2c(=O)cc(COC(=O)c3ccco3)nc2s1	·	·	·	·	·	-10%
O=C(CSc1nnc(-c2ccccc2)c(-c2ccccc2)n1)Nc1ccccc1Cl	·	·	·	·	·	-2%
Cc1ccc(/C=C/C(=O)c2ccccc(=O)c2O)c(C)c1	?	59%	?	?	9.3µM*	?
CCn1c(/C=C/c2ccccc2Cl)nc2ccccc2c1=O	1.9µM*	-7%	-18%	26%	1.7µM*	2%
N#CC1=C(Nc2ccccc2)SC=C(c2ccc(Cl)c(Cl)c2)N=C1N1CCOCC1	13µM*	-1%	?	118%	?	?
CC(C)(O)C(=O)NNC(=S)Nc1cccc(C(F)(F)F)c1	13%	109%	13%	-34%	12µM*	-3%
CCCc1cc(C(=O)Nc2cc(C)ccc2O)no1	-25%	3%	?	-15%	16%	-13%
CCOC(=O)C1CCN(c2cc3c(cc2NC(=O)c2ccc(OC)c(OC)c2)n(C)c(=O)n3C)CC1	8.3µM*	-5%	?	17%	?	-4%
COc1ccc(-c2cc(C(=O)N3CC(C)CC(C)C3)c3ccccc3n2)cc1OC (centres undefined)	?	-13%	?	124%	10µM*	?
COc1ccc(-c2sc3ccc(N4CCOCC4)cc3c2C#CC(C)(C)O)cc1	?	-1%	?	166%	2.6µM*	7%
SMILES	Pf growth 48h	AMA1 RON2 block	HCV inh	AmpC no deterg	Pf growth 96h	AmpC inh detg
COc1ccccc1/C=C/c1nc(C#N)c(N2CCN(C)CC2)o1	·	·	·	·	·	21%
Fc1cccc(/C=N/Nc2nc3ccccc3[nH]2)c1	0%	19%	-2%	?	?	-1%
O=C1C=CC(=C(c2ccc(O)cc2)c2ccc(O)cc2)C=C1	7.4µM*	-8%	10µM*	-21%	7.4µM*	-4%
O=[N+]([O-])c1cccc(/C=N/Nc2cc(N3CCOCC3)ncn2)c1	·	-7%	-1%	-21%	?	-23%
CCCCCCn1c(CN2CCN(CCO)CC2)nc2c1c(=O)n(C)c(=O)n2C	?	34%	10%	71%	-14%	-8%
CC(C)c1ccc(Nc2c([N+](=O)[O-])c(=O)n(C)c3ccccc23)cc1	?	-19%	-27%	-43%	?	0%
O=C(Cn1cc(/C=N/NC(=O)c2ccccc2Br)c2ccccc21)Nc1ccc(F)cc1	12%	1%	?	14µM*	1%	-9%
CCOC(=O)c1ccccc1NC(=O)CCc1c(C)nc2ncnn2c1C	·	·	·	·	·	17%
COCCNC(=O)c1cccc(Nc2nc(-c3ccccc3)c3cc(Cl)ccc3n2)c1	?	24%	10µM*	153%	?	-13%
COc1ccc(F)cc1S(=O)(=O)NCCc1sc2nc(-c3ccc(F)cc3)nn2c1C	·	·	·	·	·	-1%
Cc1ccc(-c2noc(CCC(=O)NC3CCCc4ccccc43)n2)cc1 (centres undefined)	-23%	4%	-22%	18%	1.7µM*	-9%
OC1CCN(Cc2ccc(OCc3ccccc3)cc2)CC1	127%	-11%	-16%	-10%	4.1µM*	?
NC(=O)C1CCN(CC(=O)Nc2ccccc2N2CCOCC2)CC1	5%	-5%	14%	-11%	15%	5%
Oc1ccc(C[C@@H]2CNCCN2CCc2cc(C(F)(F)F)cc(C(F)(F)F)c2)cc1	8.3µM*	0%	?	82%	?	-6%
Clc1ccc(C(Cn2ccnc2)OCc2c(Cl)cccc2Cl)c(Cl)c1 (centres undefined)	2.3µM*	-30%	-17%	1%	2.9µM*	-17%
COc1ccc(CN2CCN(C(=O)Cc3ccccc3)CC2)cc1OC	·	-12%	·	·	·	·
CCOC(=O)Cn1c(=O)oc2cc(S(=O)(=O)N3CCN(c4ccc(Cl)cc4)CC3)ccc21	·	·	·	·	·	-6%
Nc1nc(Br)c2c(F)cccc2c1-c1ccc(Cl)cc1	?	41%	?	-36%	13µM*	-5%
